Reference: PubChem BioAssay (NCI)
About 83,000 compounds went through this panel and 20% of them were active in at least one assay; those are over-represented in the sample as a whole.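 Percent growth is the endpoint: 0 to 100 indicates growth inhibition (40 means 60% inhibition), 0 means no net growth, and negative values indicate cell death.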 Activity calls are given as the source filed them.

Test system: OVCAR-4 ovarian
Assay: NCI-60 one-dose screen, 48 h (100 = growth as untreated, 0 = no growth, -100 = all killed)
Details: 10 µM
Method: Growth inhibition of the OVCAR-4 human tumor cell line is measured as a screen for anti-cancer activity. Cells are grown in 96 well plates and exposed to the test compound for 48 hours. Compounds are tested at a single concentration, which is 10^-5 M for most compounds. The reported endpoint is percent growth (GI% or GIPRCNT), where numbers from 0 - 100% represent growth inhibition, and numbers from -100% - 0 represent cell death. For example, a value of 40 represents 60% growth inhibition. A value of 0 means no net growth occurred over the course of the experiment. A value of -40 indicates 40% of cells at the beginning of the experiment died by the end of the experiment. A value of -100 means all cells are dead at the end of the experiment.
NCI-60 Human Tumor Cell Lines Screen was performed using the standard one-dose NCI protocol, which is described in more detail at https://dtp.cancer.gov/discovery_development/nci-60/default.htm.
Compounds with GIPRCNT values below 10 were considered active. Activity score was based on GIPRCNT using the following formula: […]
Score is 0 for GIPRCNT values of 100 or above, 50 for GIPRCNT values of 0, and 100 for GIPRCNT values of -100.

SMILES | growth
CCOC(=O)c1cc(C(=O)c2cc(OC)cc(OC)c2)n2nc(C)ccc12 | 56.6% (inactive)
Nc1ccccc1NC(=O)c1ccc(CCCC(=O)Nc2ccc(C3CC3N)cc2)cc1 (stereo not given) | 49.7% (inactive)
O=C1/C(=C/c2cccc(F)c2)Cc2ccccc21 | 97.5% (inactive)
COc1cc2cc(Oc3ccc(NC(=O)Nc4ccc(C(F)(F)F)cc4)cc3)c(C)nc2cc1OC | 49% (inactive)
O=S(=O)(O)c1cccc(Nc2ccc3ccccc3c2)c1 | 99% (inactive)
N#Cc1c(-c2ccc(Cl)cc2)n(O)c2ccccc12 | 26.5% (inactive)
CCNc1nc(C(F)(F)F)nc2c1sc(=S)n2-c1ccccc1 | 98.2% (inactive)
CN(C)c1ccc(/C=N/NC(=O)c2ccccc2Nc2cccc(C(F)(F)F)c2)cc1 | 76.1% (inactive)
CSc1ccc(-c2cc(-c3ccc(NC(=O)CCCN4CCCC4)cc3)nc(-c3ccc(NC(=O)CCCN4CCCC4)cc3)c2)cc1 | 67.3% (inactive)
O=C(CCCCNC(=O)c1nc(-c2ccccc2)n(-c2ccccc2)n1)NO | 90.6% (inactive)
CCOC(=O)c1cc(C(=O)c2ccc(OC)c(OC)c2)n2c1ccc1ccc3cccnc3c12 | 59.2% (inactive)
Fc1ccc2[nH]cc(-c3nc(-c4ccsc4)cs3)c2c1 | 101% (inactive)
CN1C(=O)C2(Nc3cc(Cl)ccc3S2)c2cc(Cl)ccc21 (stereo not given) | 70.3% (inactive)
CCCCc1oc2ccccc2c1C(=O)c1cc(I)c(OCCN(CC)CC)c(I)c1 | 10.3% (inactive)
O=C(N/N=C/c1ccc(Cl)cc1)c1ccccc1Nc1cccc(C(F)(F)F)c1 | 74.8% (inactive)
CN1CCc2c(sc3nc4n(-c5ccc(Cl)cc5)c(=O)[nH]n4c(=O)c23)C1 | 109% (inactive)
NS(=O)(=O)Oc1ccc(NC(=O)C2CCCCCC2)cc1 | 107% (inactive)
COc1cc(/C=C/c2cc(/C=C/c3ccc(O)c(OC)c3)[nH]c(=O)n2)ccc1O | 54% (inactive)
COc1cc(-c2nn(-c3cccc(NC(=O)NCCNC(=O)c4cccc(C(F)(F)F)c4)c3)cc2-c2ccncc2)ccc1Cl | 49.4% (inactive)
O=C(c1ccccc1)N(C(=O)c1ccccc1)N1CCCC1 | 106% (inactive)

SMILES | growth
COc1ccc(Cc2cnc(N)nc2N)cc1OC | 106% (inactive)
CC1CCCC(C(=O)O)C1C(=O)O (stereo not given) | 103% (inactive)
CCOC(=O)c1cc(C(=O)c2cc(OC)cc(OC)c2)n2ncc3ccccc3c12 | -18% (active)
O=S(=O)(Oc1ccc(-c2ccc3sccc3c2)cc1)c1ccccc1 | 103% (inactive)
Cc1ccccc1N1C(=O)c2cc(S(N)(=O)=O)c(Cl)cc2NC1C (stereo not given) | 111% (inactive)
CC(=O)O[C@@]12CO[C@@H]1C[C@H](O)[C@@]1(C)C(=O)[C@H](O)C3=C(C)[C@@H](OC(=O)[C@H](O)[C@@H](NC(=O)OC(C)(C)C)c4ccccc4)C[C@@](O)([C@@H](OC(=O)c4ccccc4)C12)C3(C)C (stereo not given in full) | 58% (inactive)
Cc1nn(-c2ccccc2)c2nc(Cl)c(C=O)c(-c3ccccc3)c12 | 102% (inactive)
O=[N+]([O-])c1ccc2ncccc2c1Cl | 90.2% (inactive)
Cc1ccc(C2=NN(c3ccc(S(C)(=O)=O)cc3)C(=O)CC2)cc1 | 60.8% (inactive)
Oc1cccc(-c2nc3sccn3c2-c2ccncn2)c1 | 114% (inactive)
COc1ccc2nc3cc(Cl)ccc3c(NCCCNCCO)c2c1 | -35.9% (active)
Cc1cccc(N=Cc2ccccc2O)c1C | 104% (inactive)
IC(I)I | 108% (inactive)
CN1C(C(=O)Nc2ccccn2)=C(O)c2sc(Cl)cc2S1(=O)=O | 106% (inactive)
CC[C@@H](C(=O)[C@H](C)[C@H](O)[C@@H](C)[C@H]1O[C@H]([C@@H](CC)C(=O)N(CC)CC)CC[C@H]1C)C1O[C@]2(C=C[C@@H](O)[C@]3(CC[C@@](C)([C@H]4CC[C@](O)(CC)[C@H](C)O4)O3)O2)[C@H](C)C[C@@H]1C (stereo not given in full) | 28.2% (inactive)
COc1ccc(-c2cc(-c3ccc(OC)c(OC)c3)nc(SCCCC(=O)NO)n2)cc1 | 13.1% (inactive)
O=S(=O)(NCCCNc1nccc(-c2cn(-c3ccccc3)nc2-c2ccc(Cl)c(O)c2)n1)c1ccccc1 | 71.1% (inactive)
COc1cc(C(=O)/C(C)=C/c2c[nH]c3ccccc23)cc(OC)c1OC | 50.1% (inactive)
COc1ccc2nc(-c3ccc(Cl)cc3)cc(-c3nnc(SC/C(=N\O)c4ccccc4)n3-c3ccccc3)c2c1 | 84.5% (inactive)
COc1cc(-c2csc(NC(=O)Nc3ccc(Cl)c(C(F)(F)F)c3)n2)cc(OC)c1OC | -1.69% (active)
